# Results taken from the supplement of paper PMC10338343.
# ± gives the standard deviation.
# System: MILI (PIWIL2) piRISC loaded with L1MC piRNA (26 nt)
# Assay: pre-steady-state target cleavage rate (min^-1); guide: L1MC piRNA 5'p-UAACUAAAUACUAUGCAAGCUGUAGG; MIWI and MILI are mouse PIWI proteins and EfPiwi is from a freshwater sponge; tags in brackets are library labels; higher = faster piRNA-guided slicing of the target
# Procedure, shortened: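 The pre-steady-state cleavage rate was obtained by Cleave-'n-Seq with a burst-and-steady-state fit. A transcribed, DNA-blocked target RNA library (0.1 nM) was mixed with 1 nM active affinity-purified piRISC carrying one synthetic guide, with or without 500 nM GTSF1 partner protein, in HEPES–potassium acetate buffer at 33 °C for 0–8 or 0–960 min. Uncleaved targets were sequenced and normalised to depth and to weakly complementary targets, with three trials pooled and k3 capped at 0.0001 min^-1.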
# [1] = auxiliary factor: 500 nM mouse GTSF1
# [2] = auxiliary factor: none (no GTSF1)
Sequence,pre-steady-state target cleavage rate [1],pre-steady-state target cleavage rate [2]
UCCUGGAUGUCCUUGCAUAGUAUAUAGUUA,0.149 ± 0.026,0.00505 ± 0.0026
UCCUGGUACAGCUUGGUAAGUAUUUAGUUA,0.113 ± 0.018,0.00809 ± 0.0033
UCCUGGUACAGCUUGCAUAGUUAAUAGUUA,0.0312 ± 0.01,0.00424 ± 0.0026
UCCUGGAUGUGGUUGCAUAGAAUUUAGUUA,0.0151 ± 0.0063,0.00318 ± 0.0028
UCCUGGAUGUCGAUGCAUAGUAAUUUAGUUA,0.0247 ± 0.008,0.00496 ± 0.0023
UCCUGGAUGUGCUUGCAAUGUAUUUAGUAA,0.0131 ± 0.0037,0.00545 ± 0.0027
UCCUGGAUGUCCAUGCAUAGUUUUUAGUUA,0.0166 ± 0.0043,0.00362 ± 0.0023
UCCUGGAUGUCGAUGCAUAGUAUCUAGUUA,0.0915 ± 0.017,0.00396 ± 0.0023
UCCUGGAUGUGCUUGCAUAGUAUUCUAGUUA,0.193 ± 0.045,0.00428 ± 0.0034
UCCUGGAUGUGCUUGCUUAGUAUAUAGUUA,0.0668 ± 0.011,0.00411 ± 0.0025
UCCUGGUACAGCUUGCAUAGUAUUUAAGUUA,0.22 ± 0.041,0.0123 ± 0.0043
UCCUGGAUGAGCUAGCAAAGUAUUUAGUUA,0.0455 ± 0.0079,0.00456 ± 0.0024
UCCUGGUACACCUUGCAAAGUAUUUAGUUA,0.0646 ± 0.011,0.0081 ± 0.0033
UCCUGGAUGUGCUUGCUUAGUAAUUAGUUA,0.0601 ± 0.0087,0.00576 ± 0.0023
UCCUGGUACAGCCUUGCAUAGUAUUUAGUUA,0.198 ± 0.02,0.0147 ± 0.0051
UCCUCCUACAGCUUCGAUAGUAUUUAGUUA,0.26 ± 0.017,0.00534 ± 0.0022
UCCUGGUACAGCUUGCAUAGUUAUUUAGUUA,0.0143 ± 0.0076,0.00549 ± 0.0044
UCCUGGAUGUGCUUGGAUAGUAUUUAGUUA,0.115 ± 0.013,0.00702 ± 0.0024
UCCUGCUACAGGUUGCAUAGUAUUUAGAUA,0.114 ± 0.033,0.00283 ± 0.0027
UCCUGGAUGAGCAUGCAUAGUAAUUAGUUA,0.156 ± 0.021,0.00824 ± 0.0028
UCCUGGAUGUGCUUGGAUAGUAUUAAGUUA,0.0647 ± 0.018,0.00591 ± 0.0023
UCCUGGAUGAGCUUGCAUAGGUAUUUAGUUA,0.00411 ± 0.0031,0.00493 ± 0.0023
UCCUGGAACAGCUUGGAUUGUAUUUAGUUA,0.0767 ± 0.011,0.00295 ± 0.0026
UCCUGGAUGUCCUUGCAUAGUAAUUAGUUA,0.111 ± 0.019,0.00618 ± 0.0018
UCCUGGAUGUCGUUGCAUAGUAAUUUGUUA,0.00776 ± 0.005,0.00315 ± 0.0027
UCCUGGAUCAGGAUGCAUAGUAUUUAGUAA,0.128 ± 0.012,0.00364 ± 0.002
UCCUGGAUGUGCUUGCUUAGUAUUUAGUAA,0.0779 ± 0.014,0.00576 ± 0.0018
UCCUGGAACAGCUUGGUAAGUAUUUAGUUA,0.115 ± 0.014,0.00498 ± 0.0019

Sequence,pre-steady-state target cleavage rate [1],pre-steady-state target cleavage rate [2]
UCCUGGAUGUCGUUGCAUAGUAUUUAGUGUA,0.17 ± 0.027,0.00477 ± 0.0035
UCCUCCUACAGCUUCGUUAGUAUUUAGUUA,0.221 ± 0.013,0.00396 ± 0.0017
UCCUGGUACACGUUGCAUAGUAUUUAGUUA,0.19 ± 0.045,0.0113 ± 0.0051
UCCUGGAUGUGCUUGGAUAGUUUUUAGUUA,0.00761 ± 0.0046,0.00414 ± 0.0024
UCCUGGAUGUCCUUGCAUUGUAUAUAGUUA,0.0803 ± 0.022,0.00438 ± 0.0024
UCCUGCUACAGCUUCGUUAGUAUUUAGUUA,0.239 ± 0.022,0.00333 ± 0.0027
UCCUGGAUGUGCAUGCAUUGUAUUUAGUUA,0.0212 ± 0.0051,0.00604 ± 0.0024
UCCUGGUACAGCUUGAUAGUAUUUAGUUA,0.0803 ± 0.011,0.00786 ± 0.0031
UCCUGGAUCCAGCUUGCAUAGUAUUUAGUUA,0.3 ± 0.017,0.00437 ± 0.003
UCCUGGAUGUCCCUUGCAUAGUAUUUAGUUA,0.116 ± 0.021,0.00815 ± 0.0024
UCCUGGAUCAGCUUGGUUAGUAUUUAGUAA,0.256 ± 0.031,0.00444 ± 0.0025
UCCUGGUACAGUCUUGCAUAGUAUUUAGUUA,0.254 ± 0.033,0.0122 ± 0.0047
UCCUGGAUGUGCUAGCAAAGUAUUUAGUUA,0.0105 ± 0.0034,0.00469 ± 0.0015
UCCUGGAUGUCCUUCGCAUAGUAUUUAGUUA,0.0676 ± 0.015,0.00538 ± 0.0022
UCCUGGUACAGCUUCGUUAGUAUUUAGUAA,0.165 ± 0.04,0.00388 ± 0.0027
UCCUGGAUCAGCUUGGUUAGUAUUUAGUUA,0.209 ± 0.016,0.0137 ± 0.0033
UCCUGGAACUGCUUGCAUAGUAUUUACUUA,0.0984 ± 0.027,0.00292 ± 0.0023
UCCUGGUACACCUUGCAUAGUUUUUAGUUA,0.0288 ± 0.011,0.00381 ± 0.0034
UCCUGGAACACCUUGGAUAGUAUUUAGUUA,0.153 ± 0.021,0.00568 ± 0.0025
UCCUGGUACAGCUUGUCAUAGUAUUUAGUUA,0.19 ± 0.018,0.0068 ± 0.003
UCCUCCUACAGCUUGCUAUGUAUUUAGUUA,0.0502 ± 0.011,0.00506 ± 0.0018
UCCUGGAUGUCGUUGCAUAGUAAUUUAGUUA,0.0127 ± 0.0059,0.00447 ± 0.0029
UCCUGGAUGUCGAAGCAUAGUACUUUAGUUA,0.00532 ± 0.0027,0.00317 ± 0.002
UCCUGGUACACGAUGCAUAGUAUUUAGUUA,0.252 ± 0.058,0.00395 ± 0.0035
UCCUGGAUGUCGAACCAAUGUAUUUAGUUA,< 0.0001,< 0.0001
UCCUGGAUGUGCUUGCAAAGUUUUUAGUUA,0.00595 ± 0.0038,0.0065 ± 0.0023
UCCUGGUACAGCUUGCAUAGUGAUUUAGUUA,0.0336 ± 0.01,0.00917 ± 0.0038
